Measurements as given in PubChem BioAssay (Tox21).
Inconclusive results are not listed. Active and inactive are the calls of the source. Unless noted, calls come from the whole dose curve; as a rule, active = well fitted curve in the direction sought with a large enough effect in the repeat runs; inconclusive = weak or mixed curves; inactive = no such curve, though single readings can be large; an effect the other way counts as inactive or inconclusive.

Tests used:
[1] = qHTS assay to test for compound auto fluorescence at 535 nm (green) in HEK293 cells (AID 720680)
[2] = qHTS assay to test for compound auto fluorescence at 460 nm (blue) in HEK293 cell free culture (AID 720681)
How it was run: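 Compounds were added to cell-free DMEM with 10% FBS and fluorescence read directly. The blue channel used 405 nm excitation and 460 nm emission, with triamterene as the reference fluorophore.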

[3] = qHTS assay to test for compound auto fluorescence at 535 nm (green) in HEK293 cell free culture (AID 720682)
How it was run: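 Green-label autofluorescence (485 nm excitation, 535 nm emission) measured on compound added to cell-free culture medium (DMEM, 10% FBS). Output is expressed relative to fluorescein.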

[4] = qHTS assay to test for compound auto fluorescence at 590 nm (red) in HEK293 cell free culture (AID 720683)
How it was run: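 Cell-free wells of DMEM with 10% FBS received compound, and intrinsic fluorescence was read at excitation/emission 540/590 nm. Values expressed as equivalence to Rose Bengal sodium.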

[5] = qHTS assay to test for compound auto fluorescence at 590 nm (red) in HepG2 cell free culture (AID 720684)
How it was run: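 Rose Bengal sodium served as the reference for red signal. Test compounds were dispensed into serum-containing MEM (10% FBS) without cells, and plates were read at 540/590 nm.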

[6] = qHTS assay to test for compound auto fluorescence at 460 nm (blue) in HepG2 cell free culture (AID 720685)
How it was run: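 Cell-free plates of MEM plus 10% FBS received 23 nL compound or DMSO vehicle; blue-channel (405/460 nm) intensity scored against triamterene as reference fluorophore.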

[7] = qHTS assay to test for compound auto fluorescence at 535 nm (green) in HepG2 cell free culture (AID 720686)
[8] = qHTS assay to test for compound auto fluorescence at 460 nm (blue) in HepG2 cells (AID 720687)
How it was run: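 HepG2 cells in MEM with 10% FBS, attached overnight at 37 C, were exposed to compound or DMSO for 1 hr at 37 C, 5% CO2. Blue fluorescence was read at 405/460 nm, with triamterene as reference fluorophore.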

[9] = biological target: Glucocorticoid receptor (Homo sapiens) (UniProt P04150); experiment: qHTS assay to identify small molecule agonists of the glucocorticoid receptor (GR) signaling pathway (AID 720691; active = well fitted activation curve with a large enough effect in the signal ratio in the repeat runs, not every such curve was filed as active; the % refers to the signal ratio)
How it was run: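 Cells: GR-bla HeLa, endogenous GR with stably integrated GRE-beta-lactamase reporter. Treatment 18 h, 37 C, compounds delivered in DMSO. Detection via LiveBLAzer B/G FRET substrate, 2 h RT, fluorescence intensity.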

[10] = biological target: Glucocorticoid receptor (Homo sapiens) (UniProt P04150); experiment: qHTS assay to identify small molecule antagonists of the glucocorticoid receptor (GR) signaling pathway (AID 720692; active = well fitted inhibition curve with a large enough effect in the signal ratio in the repeat runs, not every such curve was filed as active; the % refers to the signal ratio)
How it was run: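 Quantitative HTS in antagonist format: HeLa cells expressing endogenous GR and a stably integrated GRE-bla reporter, stimulated with 5 nM dexamethasone (final) alongside test compounds for 18 h.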

[11] = qHTS assay to identify small molecule antagonists of the glucocorticoid receptor (GR) signaling pathway - cell viability counter screen (AID 720693); note: nearly all actives have a fitted effect of over 55% in size
[12] = qHTS assay for identifying genotoxic compounds that show differential cytotoxicity against isogenic chicken DT40 cell lines with known DNA damage response pathways - wild type cell line (AID 743012); note: nearly all actives have a fitted effect of over 60% in size
How it was run: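 Luminescent ATP viability signal (CellTiter-Glo, 30 min RT) recorded after wild type DT40 cells were incubated with compounds for 40 h at 37 C/5% CO2.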

[13] = qHTS assay for identifying genotoxic compounds that show differential cytotoxicity against isogenic chicken DT40 cell lines with known DNA damage response pathways - Rev3 mutant cell line (AID 743014); note: nearly all actives have a fitted effect of over 55% in size
[14] = qHTS assay for identifying genotoxic compounds that show differential cytotoxicity against isogenic chicken DT40 cell lines with known DNA damage response pathways - Rad54/Ku70 mutant cell line (AID 743015); note: nearly all actives have a fitted effect of over 60% in size
[15] = qHTS assay to identify small molecule antagonists of the androgen receptor (AR) signaling pathway - cell viability counter screen (AID 743033; note: nearly all actives have a fitted effect of over 45% in size)
[16] = qHTS assay to identify small molecule antagonists of the androgen receptor (AR) signaling pathway using the MDA cell line - cell viability counter screen (AID 743041; note: nearly all actives have a fitted effect of over 45% in size)
How it was run: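 Cytotoxicity counter screen: MDA-kb2 AR-luc cells, compound + R1881, 16 h, 37C, 0% CO2; CellTiter-Fluor added at 15.5 h, fluorescence read after 30 min.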

[17] = biological target: Androgen receptor (Homo sapiens) (UniProt P10275); experiment: qHTS assay to identify small molecule antagonists of the androgen receptor (AR) signaling pathway (AID 743035; active = well fitted inhibition curve with a large enough effect in the signal ratio in the repeat runs, not every such curve was filed as active; the % refers to the signal ratio)
How it was run: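 Quantitative HTS of the Tox21 10K library used HEK293 AR-UAS-bla cells stimulated with R1881 alongside compound for 16 h at 37C, followed by beta-lactamase FRET detection (LiveBLAzer B/G, 2 h, RT).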

[18] = biological target: Androgen receptor (Homo sapiens) (UniProt P10275); experiment: qHTS assay to identify small molecule agonists of the androgen receptor (AR) signaling pathway (AID 743036; active = well fitted activation curve with a large enough effect in the signal ratio in the repeat runs, with a control signal flat, not every such curve was filed as active; the % refers to the signal ratio)
How it was run: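 AR-UAS-bla HEK293 cells, plated 4 h before dosing, were treated with compound for 16 h at 37C. beta-Lactamase reporter read after 2 h with LiveBLAzer B/G FRET substrate at room temperature.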

[19] = biological target: Androgen receptor (Homo sapiens) (UniProt P10275); experiment: qHTS assay to identify small molecule agonists of the androgen receptor (AR) signaling pathway using the MDA cell line (AID 743040; note: nearly all actives have a fitted effect of over 20% in size)
How it was run: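 Luciferase read-out, ONE-Glo, 30 min RT. Cells: MDA-kb2 AR-luc, MMTV promoter with AR and GR response elements. Compound exposure 16 h, 37C, 0% CO2, after 5 h pre-incubation. qHTS agonist mode.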

[20] = biological target: Androgen receptor (Homo sapiens) (UniProt P10275); experiment: qHTS assay to identify small molecule antagonists of the androgen receptor (AR) signaling pathway using the MDA cell line (AID 743042; note: nearly all actives have a fitted effect of over 55% in size)
How it was run: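 MDA-kb2 breast carcinoma cells carrying MMTV-luciferase (AR/GR responsive) were co-treated with compounds and the agonist R1881 for 16 h at 37C. Inhibition read as ONE-Glo luminescence; CellTiter-Fluor fluorescence measured in parallel for cytotoxicity.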
% is set by controls: 0 for no effect and ±100 for the full control effect.

Chain of Glucocorticoid receptor (Homo sapiens) (P04150 whole entry, looked up): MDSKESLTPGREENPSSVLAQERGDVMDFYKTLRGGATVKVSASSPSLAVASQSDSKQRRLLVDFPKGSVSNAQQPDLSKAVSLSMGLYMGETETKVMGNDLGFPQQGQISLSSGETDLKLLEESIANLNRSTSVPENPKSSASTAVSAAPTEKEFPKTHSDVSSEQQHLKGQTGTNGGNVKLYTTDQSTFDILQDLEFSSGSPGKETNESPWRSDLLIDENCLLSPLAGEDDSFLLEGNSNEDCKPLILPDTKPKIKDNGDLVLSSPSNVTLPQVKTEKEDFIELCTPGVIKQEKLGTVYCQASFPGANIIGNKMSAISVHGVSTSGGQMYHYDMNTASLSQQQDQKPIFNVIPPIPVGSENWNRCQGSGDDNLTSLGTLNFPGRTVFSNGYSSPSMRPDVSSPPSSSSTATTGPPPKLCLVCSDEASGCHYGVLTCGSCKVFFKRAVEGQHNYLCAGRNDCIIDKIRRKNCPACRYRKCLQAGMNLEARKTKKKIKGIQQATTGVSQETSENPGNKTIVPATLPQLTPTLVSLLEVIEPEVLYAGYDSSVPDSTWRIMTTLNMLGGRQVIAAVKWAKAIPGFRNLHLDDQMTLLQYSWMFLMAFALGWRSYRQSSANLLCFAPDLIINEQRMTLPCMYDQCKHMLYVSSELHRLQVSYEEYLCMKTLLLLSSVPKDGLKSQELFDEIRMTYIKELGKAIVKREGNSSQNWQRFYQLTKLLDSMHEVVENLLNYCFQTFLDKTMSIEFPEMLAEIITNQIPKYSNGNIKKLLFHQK
Chain of Androgen receptor (Homo sapiens) (P10275 whole entry, looked up): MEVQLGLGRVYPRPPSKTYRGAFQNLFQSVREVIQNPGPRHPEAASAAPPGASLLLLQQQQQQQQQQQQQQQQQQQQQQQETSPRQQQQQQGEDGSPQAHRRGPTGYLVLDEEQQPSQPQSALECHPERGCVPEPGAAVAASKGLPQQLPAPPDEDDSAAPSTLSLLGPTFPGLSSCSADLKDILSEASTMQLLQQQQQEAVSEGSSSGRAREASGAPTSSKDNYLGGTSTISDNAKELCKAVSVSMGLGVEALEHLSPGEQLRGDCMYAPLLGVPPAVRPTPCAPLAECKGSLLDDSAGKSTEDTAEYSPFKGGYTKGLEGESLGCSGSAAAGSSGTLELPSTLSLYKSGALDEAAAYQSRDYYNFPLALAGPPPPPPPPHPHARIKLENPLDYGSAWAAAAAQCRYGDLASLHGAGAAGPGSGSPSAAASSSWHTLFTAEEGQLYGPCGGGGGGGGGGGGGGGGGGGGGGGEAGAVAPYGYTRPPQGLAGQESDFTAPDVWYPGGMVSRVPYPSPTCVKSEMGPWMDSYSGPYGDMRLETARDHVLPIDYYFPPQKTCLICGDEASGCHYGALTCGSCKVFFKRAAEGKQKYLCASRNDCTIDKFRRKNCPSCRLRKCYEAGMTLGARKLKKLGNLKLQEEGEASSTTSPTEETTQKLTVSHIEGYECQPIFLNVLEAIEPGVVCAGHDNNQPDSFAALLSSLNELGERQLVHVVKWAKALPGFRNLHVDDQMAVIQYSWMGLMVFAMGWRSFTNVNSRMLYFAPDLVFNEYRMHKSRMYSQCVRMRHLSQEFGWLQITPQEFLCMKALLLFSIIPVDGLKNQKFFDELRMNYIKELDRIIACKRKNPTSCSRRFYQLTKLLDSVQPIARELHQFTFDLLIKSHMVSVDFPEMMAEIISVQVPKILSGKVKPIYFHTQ

CC1=C(O)C(=O)C(C)O1 (stereo not drawn)
inactive: outcome [1] | outcome [2] | outcome [3] | outcome [4] | outcome [5] | outcome [6] | outcome [7] | outcome [8] | Potency [9] | outcome [10] | outcome [11] | Potency [12] | Potency [13] | Potency [14] | outcome [15] | Potency [16]

CN(C)CCOC(=O)C(c1ccccc1)C1(O)CCCC1 (stereo not drawn)
inactive: outcome [1] | outcome [2] | outcome [3] | outcome [4] | outcome [5] | outcome [6] | outcome [7] | outcome [8] | Potency [9] | outcome [10] | outcome [11] | Potency [12] | Potency [13] | Potency [14] | outcome [15] | Potency [16]

CCCCCCCCCOC(=O)CCCCC(=O)OCCCCCCC
inactive: outcome [1] | outcome [2] | outcome [3] | outcome [4] | outcome [5] | outcome [6] | outcome [7] | outcome [8] | Potency [9] | outcome [10] | outcome [11] | Potency [12] | Potency [13] | Potency [14] | outcome [15] | Potency [16]

CCn1cc(C(=O)O)c(=O)c2cnc(N3CCCC3)nc21
inactive: fluorescence, % of fluorescein [1] 0.0361% [at 18.6 µM] | fluorescence, % of fluorescent control [2] 0.169% [at 18.6 µM] | activity change [3] -0.0351% [at 18.6 µM] | fluorescence, % of fluorescent control [4] -0.162% [at 18.6 µM] | fluorescence, % of Rose Bengal [5] 0.682% [at 18.6 µM] | fluorescence, % of fluorescent control [6] 0.141% [at 18.6 µM] | fluorescence, % of fluorescein control [7] -0.0006% [at 18.6 µM] | fluorescence, % of fluorescent control [8] 2.47% [at 18.6 µM] | Potency [9] | outcome [10] | outcome [11] | Potency [12] | Potency [14] | outcome [15] | Potency [16]

OCC1CCC(CO)CC1 (stereo not drawn)
inactive: outcome [1] | outcome [2] | outcome [3] | outcome [4] | outcome [5] | outcome [6] | outcome [7] | outcome [8] | Potency [9] | outcome [10] | outcome [11] | Potency [12] | Potency [14] | outcome [15] | outcome [17] | outcome [18] | Potency [19] | Potency [16] | outcome [20]

CC1(C)Cc2cccc(N)c2O1
inactive: outcome [1] | outcome [2] | outcome [3] | outcome [4] | outcome [5] | outcome [6] | outcome [7] | outcome [8] | Potency [9] | outcome [10] | outcome [11] | Potency [12] | Potency [13] | Potency [14] | outcome [15] | Potency [16]

CCCCCCCCCCCCCCCCCC#N
inactive: outcome [1] | outcome [2] | outcome [3] | outcome [4] | outcome [5] | outcome [6] | outcome [7] | outcome [8] | Potency [9] | outcome [10] | outcome [11] | Potency [12] | Potency [13] | Potency [14] | outcome [15] | Potency [16]

Cc1ncc([N+](=O)[O-])n1CC(C)O (stereo not drawn)
inactive: outcome [1] | outcome [2] | outcome [3] | outcome [4] | outcome [5] | outcome [6] | outcome [7] | outcome [8] | Potency [9] | outcome [10] | outcome [11] | Potency [12] | Potency [14] | outcome [15] | Potency [16]

COc1c2occc2c(OC)c2c(=O)cc(C)oc12
inactive: fluorescence, % of fluorescein [1] -0.0108% [at 18.6 µM] | fluorescence, % of fluorescent control [2] -0.0224% [at 18.6 µM] | activity change [3] 0.0751% [at 18.6 µM] | fluorescence, % of fluorescent control [4] -0.33% [at 18.6 µM] | fluorescence, % of Rose Bengal [5] -0.125% [at 18.6 µM] | fluorescence, % of fluorescent control [6] -0.0661% [at 18.6 µM] | fluorescence, % of fluorescein control [7] 0.0616% [at 18.6 µM] | fluorescence, % of fluorescent control [8] 0.0073% [at 18.6 µM] | Potency [9] | outcome [10] | outcome [11] | Potency [12] | Potency [13] | Potency [14] | outcome [15] | Potency [16]

CC(=O)O[C@H]1C[C@@H]2CC[C@@]1(C)C2(C)C
inactive: outcome [1] | outcome [2] | outcome [3] | outcome [4] | outcome [5] | outcome [6] | outcome [7] | outcome [8] | Potency [9] | outcome [10] | outcome [11] | Potency [12] | Potency [14] | outcome [15] | outcome [17] | outcome [18] | Potency [19] | Potency [16] | outcome [20]

CCCCCC(C)O (stereo not drawn)
inactive: outcome [1] | outcome [2] | outcome [3] | outcome [4] | outcome [5] | outcome [6] | outcome [7] | outcome [8] | Potency [9] | outcome [10] | outcome [11] | Potency [12] | Potency [14] | outcome [15] | Potency [16]

N#Cc1ccccc1O
inactive: outcome [1] | outcome [2] | outcome [3] | outcome [4] | outcome [5] | outcome [6] | outcome [7] | outcome [8] | Potency [9] | outcome [10] | outcome [11] | Potency [12] | Potency [13] | Potency [14] | outcome [15] | Potency [16]

C/C=C(\C)C(=O)OCCc1ccccc1
inactive: outcome [1] | outcome [2] | outcome [3] | outcome [4] | outcome [5] | outcome [6] | outcome [7] | outcome [8] | Potency [9] | outcome [10] | outcome [11] | Potency [12] | Potency [13] | Potency [14] | outcome [15] | Potency [16]

O/N=C/C=N/O
inactive: outcome [1] | outcome [2] | outcome [3] | outcome [4] | outcome [5] | outcome [6] | outcome [7] | outcome [8] | Potency [9] | outcome [10] | outcome [11] | Potency [12] | Potency [14] | outcome [15] | Potency [16]

CCCC(=O)OC/C=C(\C)CCC=C(C)C
inactive: outcome [1] | outcome [2] | outcome [3] | outcome [4] | outcome [5] | outcome [6] | outcome [7] | outcome [8] | Potency [9] | outcome [10] | outcome [11] | Potency [12] | Potency [13] | Potency [14] | outcome [15] | Potency [16]

CC(=O)O[Si](C)(OC(C)=O)OC(C)=O
inactive: outcome [1] | outcome [2] | outcome [3] | outcome [4] | outcome [5] | outcome [6] | outcome [7] | outcome [8] | Potency [9] | outcome [10] | outcome [11] | Potency [12] | Potency [13] | Potency [14] | outcome [15] | Potency [16]
